Results reported in PubChem BioAssay (NCATS).
Inconclusive results are not listed. Entries that show only a call come without a potency. Activity calls are given as the source filed them. Unless noted, calls follow the shape of the dose curve; as a rule, active = well fitted curve in the direction sought with a large enough effect; inconclusive = small, poorly fitted or top-dose-only effect, or another doubt; inactive = no such curve, though single readings can be large; an effect the other way counts as inactive or inconclusive.

How the values were obtained:
[1] = qHTS for Inhibitors of the Functional Ribonucleoprotein Complex (vRNP) of Lassa (LASV) Arenavirus: LASV Primary Screen - GLuc reporter signal (AID 1347082; calls by dose curve; tested in HEK293 reporter line; also: nearly all actives have a fitted effect of over 60% in size; also: potency is read from the fitted curve at half-maximal effect)
[2] = qHTS for Inhibitors of the Functional Ribonucleoprotein Complex (vRNP) of Lassa (LASV) Arenavirus: Viability assay - alamar blue signal for LASV Primary Screen (AID 1347083; calls by dose curve; tested in HEK293 reporter line; also: nearly all actives have a fitted effect of over 80% in size; also: potency is read from the fitted curve at half-maximal effect)
[3] = qHTS for Inhibitors of the Functional Ribonucleoprotein Complex (vRNP) of Lymphocytic Choriomeningitis Arenaviruses (LCMV): Viability assay - alamar blue signal for LCMV Primary Screen (AID 1347085; calls by dose curve; tested in HEK293 reporter line; also: nearly all actives have a fitted effect of over 80% in size; also: potency is read from the fitted curve at half-maximal effect)
[4] = biological target: Nucleoprotein (Lymphocytic choriomeningitis virus (strain Armstrong)) (UniProt P09992); test: qHTS for Inhibitors of the Functional Ribonucleoprotein Complex (vRNP) of Lymphocytic Choriomeningitis Arenaviruses (LCMV): LCMV Primary Screen - GLuc reporter signal (AID 1347086; calls by dose curve; also: nearly all actives have a fitted effect of over 70% in size; also: potency is read from the fitted curve at half-maximal effect)
Nucleoprotein (Lymphocytic choriomeningitis virus (strain Armstrong)), sequence (P09992 whole entry, looked up): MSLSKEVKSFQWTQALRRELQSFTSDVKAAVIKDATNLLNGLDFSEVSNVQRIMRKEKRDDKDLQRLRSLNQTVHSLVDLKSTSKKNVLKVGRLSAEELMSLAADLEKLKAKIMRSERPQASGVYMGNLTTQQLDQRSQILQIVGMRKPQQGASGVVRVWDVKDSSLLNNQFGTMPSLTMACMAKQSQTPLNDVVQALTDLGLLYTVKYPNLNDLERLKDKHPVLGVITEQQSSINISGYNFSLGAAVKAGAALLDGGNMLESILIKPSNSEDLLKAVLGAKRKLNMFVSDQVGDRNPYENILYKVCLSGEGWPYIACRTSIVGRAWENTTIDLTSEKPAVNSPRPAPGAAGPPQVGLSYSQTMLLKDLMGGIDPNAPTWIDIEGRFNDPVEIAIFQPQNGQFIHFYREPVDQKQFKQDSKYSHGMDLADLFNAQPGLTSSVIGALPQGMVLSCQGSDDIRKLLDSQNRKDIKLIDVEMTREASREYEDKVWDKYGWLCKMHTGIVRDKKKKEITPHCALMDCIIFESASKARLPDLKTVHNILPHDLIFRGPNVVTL

[5] = qHTS of pediatric cancer cell lines to identify multiple opportunities for drug repurposing: Primary screen for TC32 cells (AID 1347089); also: nearly all actives have a fitted effect of over 60% in size
Summary of the method: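 Luminescent ATP read-out (CellTiter-Glo) of metabolically active TC32 cells after 48 h exposure. Concentration-response curves came from 11-point (MIPE, 0.78 nM–46 µM) or 8-point (NPC, 0.59 nM–46 µM) primary titrations; follow-up used 11 points.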

[6] = qHTS of pediatric cancer cell lines to identify multiple opportunities for drug repurposing: Primary screen for DAOY cells (AID 1347090); also: nearly all actives have a fitted effect of over 55% in size; also: potency is read from the fitted curve at half-maximal effect
Summary of the method: (§1)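 Eight- or eleven-point concentration series, 48 h treatment at 37 degrees C in growth media; readout CellTiter-Glo luminescence. Potency and efficacy were taken from the concentration-response curves.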

[7] = qHTS of pediatric cancer cell lines to identify multiple opportunities for drug repurposing: Primary screen for SJ-GBM2 cells (AID 1347091); also: potency is read from the fitted curve at half-maximal effect
Summary of the method: as §1

[8] = qHTS of pediatric cancer cell lines to identify multiple opportunities for drug repurposing: Primary screen for A673 cells (AID 1347092); also: nearly all actives have a fitted effect of over 45% in size; also: potency is read from the fitted curve at half-maximal effect
Summary of the method: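 Cell viability of A673 measured by CellTiter-Glo ATP luminescence after 48 hours compound exposure. Dilution series spanned 0.78 nM to 46 µM (MIPE, 11-point) or 0.59 nM to 46 µM (NPC, 8-point); bortezomib 2.3 uM positive control.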

[9] = qHTS of pediatric cancer cell lines to identify multiple opportunities for drug repurposing: Primary screen for SK-N-MC cells (AID 1347093); also: potency is read from the fitted curve at half-maximal effect
Summary of the method: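 Metabolically active cells were quantified by ATP-dependent luminescence (CellTiter-Glo, 15 min at room temperature) following 48 h treatment. Cells had been plated at 500-1,000 per well and settled for 5 h beforehand.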

[10] = qHTS of pediatric cancer cell lines to identify multiple opportunities for drug repurposing: Primary screen for BT-37 cells (AID 1347094); also: potency is read from the fitted curve at half-maximal effect
Summary of the method: (§2)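 Cells plated at 500-1,000/well in growth medium, compounds added after 5 h. MIPE tested at 11 points (from 0.78 nM), NPC at 8 points (from 0.59 nM). CellTiter-Glo luminescence after 48 h; concentration-response curves from primary screen.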

[11] = qHTS of pediatric cancer cell lines to identify multiple opportunities for drug repurposing: Primary screen for NB-EBc1 cells (AID 1347095)
Summary of the method: as §2

[12] = qHTS of pediatric cancer cell lines to identify multiple opportunities for drug repurposing: Primary screen for U-2 OS cells (AID 1347096); also: nearly all actives have a fitted effect of over 50% in size; also: potency is read from the fitted curve at half-maximal effect
Summary of the method: (§3)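 Cells (500-1,000/well) in growth media were settled 5 h at 37 degrees C, then given compounds for 48 h. Viability was read as CellTiter-Glo luminescence. Primary runs used MIPE at 11 points (0.78 nM-46 µM) and NPC at 8 points (0.59 nM-46 µM); follow-ups used 11 points.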

[13] = qHTS of pediatric cancer cell lines to identify multiple opportunities for drug repurposing: Primary screen for Saos-2 cells (AID 1347097); also: nearly all actives have a fitted effect of over 40% in size; also: potency is read from the fitted curve at half-maximal effect
Summary of the method: as §2

[14] = qHTS of pediatric cancer cell lines to identify multiple opportunities for drug repurposing: Primary screen for SK-N-SH cells (AID 1347098); also: nearly all actives have a fitted effect of over 65% in size; also: potency is read from the fitted curve at half-maximal effect
Summary of the method: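 Cells (500-1,000/well) rested 5 h, then received compounds for 48 h; metabolically active cells were measured by CellTiter-Glo luminescence. Final concentrations spanned up to 46 µM (MIPE, 11-point) or 0.59 nM-46 µM (NPC, 8-point) in primary screens, 11-point in follow-ups.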

[15] = qHTS of pediatric cancer cell lines to identify multiple opportunities for drug repurposing: Primary screen for NB1643 cells (AID 1347099); also: nearly all actives have a fitted effect of over 50% in size; also: potency is read from the fitted curve at half-maximal effect
Summary of the method: as §2

[16] = qHTS of pediatric cancer cell lines to identify multiple opportunities for drug repurposing: Primary screen for LAN-5 cells (AID 1347100); also: potency is read from the fitted curve at half-maximal effect
Summary of the method: as §3

With `CC(C[N+](C)(C)C)OC(N)=O` (stereo not given) the Potency [1] was “inactive”, the Potency [2] was “inactive” and the Potency [3] was “inactive”. For the same compound, the Potency [4] was “inactive”.
With `CC(C)N[C@@H]1CCn2c(=O)[nH]c3cccc(c32)[C@@H]1O` the Potency [1] was 8.63 µM (active), the Potency [2] was 19.3 µM (active) and the Potency [3] was 4.85 µM (active). For the same compound, the Potency [4] was 2.73 µM (active), the Potency [5] was “inactive” and the Potency [6] was 1.18 µM (active). The Potency [7] was 6.62 µM (active), the Potency [8] was 0.833 µM (active) and the Potency [9] was 1.05 µM (active). For the same compound, the Potency [10] was 27.3 µM (active), the Potency [11] was “inactive” and the Potency [12] was 11.8 µM (active). For the same compound, the Potency [13] was 5.26 µM (active), the Potency [14] was 8.57 µM (active) and the Potency [15] was 4.18 µM (active). For the same compound, the Potency [16] was 0.743 µM (active).
With `C[C@@H]1[C@H](O)[C@@H](C)C=CC=CCCC=CC=CC=CC=C[C@H](O[C@H]2O[C@@H](C)[C@H](O)[C@@H](N)[C@@H]2O)CC2O[C@](O)(C[C@@H](O)[C@H](O)CC[C@@H](O)C[C@@H](O)C[C@@H](O)CC(=O)O[C@H]1C)C[C@H](O)[C@H]2C(=O)O` the Potency [1] was “inactive”, the Potency [2] was “inactive” and the Potency [3] was “inactive”. For the same compound, the Potency [4] was “inactive”, the Potency [5] was “inactive” and the Potency [6] was “inactive”. The Potency [7] was “inactive”, the Potency [8] was “inactive” and the Potency [9] was “inactive”. For the same compound, the Potency [10] was “inactive”, the Potency [11] was “inactive” and the Potency [12] was “inactive”. For the same compound, the Potency [13] was “inactive”, the Potency [14] was “inactive” and the Potency [15] was “inactive”. For the same compound, the Potency [16] was “inactive”.
In the case of `NC(=O)c1ccc(I)c([N+](=O)[O-])c1`, the Potency [1] is reported as “inactive”, the Potency [2] is reported as “inactive” and the Potency [3] is reported as “inactive”. For the same compound, the Potency [4] was “inactive”.
For `CC(C)(C)[C@]1(O)C[C@@H]2OC(=O)C[C@@]23C(=O)O[C@@H]2OC(=O)[C@H](O)C213` (stereo not given in full), the Potency [1] was “inactive”, the Potency [2] was “inactive” and the Potency [3] was “inactive”. For the same compound, the Potency [4] was “inactive”, the Potency [5] was “inactive” and the Potency [6] was “inactive”. The Potency [7] was “inactive”, the Potency [8] was “inactive” and the Potency [9] was “inactive”. The Potency [10] was “inactive”, the Potency [11] was “inactive” and the Potency [12] was “inactive”. For the same compound, the Potency [13] was “inactive”, the Potency [15] was “inactive” and the Potency [16] was “inactive”.
In the case of `CS(=O)(=O)Nc1ccc([N+](=O)[O-])cc1Oc1ccccc1`, the Potency [1] is reported as “inactive”, the Potency [2] is reported as “inactive” and the Potency [3] is reported as “inactive”. The Potency [4] was “inactive”.
With `CC1=C(/C=C/C(C)=C/C=C/C(C)=C/C(=O)O)C(C)(C)CCC1` the Potency [1] was “inactive”, the Potency [2] was “inactive” and the Potency [3] was “inactive”. For the same compound, the Potency [4] was “inactive”.
For `CN1C(=O)CC[C@H]1c1cccnc1`, the Potency [1] was “inactive”, the Potency [2] was “inactive” and the Potency [3] was “inactive”. The Potency [4] was “inactive”.
For `NC(=O)Nc1cc(-c2cccc(F)c2)sc1C(=O)N[C@H]1CCCNC1`, the Potency [1] was 1.22 µM (active), the Potency [2] was 0.306 µM (active) and the Potency [3] was 1.53 µM (active). For the same compound, the Potency [4] was 3.43 µM (active).
With `Cc1c(CN2CCN(C(=O)C(C)C)CC2)sc2c(N3CCOCC3)nc(-c3cnc(N)nc3)nc12` the Potency [1] was 0.273 µM (active), the Potency [2] was 0.137 µM (active) and the Potency [3] was 0.273 µM (active). The Potency [4] was 0.217 µM (active).
In the case of `C[C@H](CN1CCCC1)C(=O)c1ccc(C(F)(F)F)cc1`, the Potency [1] is reported as “inactive”, the Potency [2] is reported as “inactive” and the Potency [3] is reported as “inactive”. The Potency [4] was “inactive”.
For `CCN(CC)CCn1c(=O)c(Cc2ccc(OC)cc2)nc2ccccc21`, the Potency [1] was “inactive”, the Potency [2] was “inactive” and the Potency [3] was “inactive”. The Potency [4] was “inactive”.
With `Fc1cc(Br)ccc1CBr` the Potency [1] was “inactive”, the Potency [2] was “inactive” and the Potency [3] was “inactive”. For the same compound, the Potency [4] was “inactive”, the Potency [5] was “inactive” and the Potency [6] was “inactive”. The Potency [7] was “inactive”, the Potency [8] was “inactive” and the Potency [9] was “inactive”. The Potency [11] was “inactive”, the Potency [12] was “inactive” and the Potency [13] was “inactive”. The Potency [14] was “inactive”, the Potency [15] was “inactive” and the Potency [16] was “inactive”.
With `O=C(Oc1ccc([N+](=O)[O-])cc1)N1CCC(C(O)(c2ccc3c(c2)OCO3)c2ccc3c(c2)OCO3)CC1` the Potency [1] was “inactive”, the Potency [2] was 24.3 µM (active) and the Potency [3] was 3.06 µM (active). For the same compound, the Potency [4] was “inactive”, the Potency [5] was “inactive” and the Potency [6] was “inactive”. The Potency [7] was “inactive”, the Potency [9] was 16.6 µM (active) and the Potency [11] was “inactive”. The Potency [12] was “inactive”, the Potency [13] was “inactive” and the Potency [14] was “inactive”. For the same compound, the Potency [16] was “inactive”.
With `Cc1ccc(Cl)c(O)c1` the Potency [1] was “inactive”, the Potency [2] was “inactive” and the Potency [3] was “inactive”. The Potency [4] was “inactive”, the Potency [5] was “inactive” and the Potency [6] was “inactive”. For the same compound, the Potency [7] was “inactive”, the Potency [8] was “inactive” and the Potency [9] was “inactive”. For the same compound, the Potency [10] was “inactive”, the Potency [11] was “inactive” and the Potency [12] was “inactive”. The Potency [13] was “inactive”, the Potency [15] was “inactive” and the Potency [16] was “inactive”.
With `CCC(=O)OC1CCC2C3CCC4=CC(=O)CC[C@@]4(C)C3CC[C@]12C` (stereo not given in full) the Potency [1] was “inactive”, the Potency [2] was “inactive” and the Potency [3] was “inactive”. The Potency [4] was “inactive”, the Potency [5] was “inactive” and the Potency [6] was “inactive”. For the same compound, the Potency [7] was “inactive”, the Potency [9] was 9.35 µM (active) and the Potency [11] was “inactive”. The Potency [12] was “inactive”, the Potency [13] was “inactive” and the Potency [14] was “inactive”. The Potency [15] was “inactive” and the Potency [16] was “inactive”.
With `O=S(=O)(O)C(F)(F)C(F)(F)C(F)(F)C(F)(F)F` the Potency [1] was “inactive”, the Potency [2] was “inactive” and the Potency [3] was “inactive”. The Potency [4] was “inactive”, the Potency [5] was “inactive” and the Potency [6] was “inactive”. The Potency [7] was “inactive”, the Potency [8] was “inactive” and the Potency [9] was “inactive”. The Potency [10] was “inactive”, the Potency [11] was “inactive” and the Potency [12] was “inactive”. The Potency [14] was “inactive”, the Potency [15] was “inactive” and the Potency [16] was “inactive”.
In the case of `CCCC[N+]1(C)[C@H]2CC(OC(=O)[C@H](CO)c3ccccc3)C[C@H]1[C@H]1O[C@H]12` (stereo not given in full), the Potency [1] is reported as “inactive”, the Potency [2] is reported as “inactive” and the Potency [3] is reported as “inactive”. The Potency [4] was “inactive”, the Potency [5] was “inactive” and the Potency [6] was “inactive”. For the same compound, the Potency [7] was “inactive”, the Potency [8] was “inactive” and the Potency [9] was “inactive”. For the same compound, the Potency [11] was “inactive”, the Potency [12] was “inactive” and the Potency [13] was “inactive”. The Potency [14] was “inactive”, the Potency [15] was “inactive” and the Potency [16] was “inactive”.
